Data as given in ChEMBL document CHEMBL4296182, “CO-ADD screening of NIH NCI Diversity Set V”.
For part of these data: Potency and affinity values are given separately.

Legend:
[1] = system: Staphylococcus aureus; experiment: Antibacterial activity against Staphylococcus aureus MRSA ATCC 43300 (CO-ADD:GP_020); MIC in CAMBH media using NBS plates, by Resazurin F(560/590); format: functional; details: Concentration 20 uM, ASSAY_TEST Inhibition of Bacterial Growth, detection method Resazurin, Fluorescence (ex560/em590), MEDIA CAMHB, plate type 384well, CORNING #3640, time 18 hr
[2] = system: Acinetobacter baumannii; experiment: Antibacterial activity against Acinetobacter baumannii ATCC 19606 (CO-ADD:GN_034); MIC in CAMBH media using NBS plates, by Resazurin F(560/590); format: functional; details: Concentration 20 uM, ASSAY_TEST Inhibition of Bacterial Growth, detection method Resazurin, Fluorescence (ex560/em590), MEDIA CAMHB, plate type 384well, CORNING #3640, time 18 hr
[3] = system: Escherichia coli; experiment: Antibacterial activity against Escherichia coli ATCC 25922 (CO-ADD:GN_001); MIC in CAMBH media using NBS plates, by Resazurin F(560/590); format: functional; details: Concentration 20 uM, ASSAY_TEST Inhibition of Bacterial Growth, detection method Resazurin, Fluorescence (ex560/em590), MEDIA CAMHB, plate type 384well, CORNING #3640, time 18 hr
[4] = system: Klebsiella pneumoniae; details: Concentration 20 uM; ASSAY_TEST Inhibition of Bacterial Growth; detection method Absorption (OD600); MEDIA CAMHB; plate type 384well; NBS; CORNING #3640; time 18 hr
[5] = system: Candida albicans; details: 20 µM
[6] = system: Cryptococcus neoformans; details: Concentration 20 uM; ASSAY_TEST Inhibition of Fungal Growth; detection method Resazurin; Absorption (OD600-OD570); plate type 384well; NBS; CORNING #3640

Compound | Inhibition [1] [%] | Inhibition [2] [%] | Inhibition [3] [%] | Inhibition [4] [%] | Inhibition [5] [%] | Inhibition [6] [%]
O=C(O)CCNC1CCCCC1 | 7.12 | -7.34 | 6.52 | 12.82 | 3.1 | -1.65
O=C(C(=O)c1cccnc1)c1cccnc1 | 7.87 | -9.17 | 12.61 | 6.86 | -0.57 | -3.14
COc1ccc(Cc2nnc(SC)n2-c2ccc(F)cc2)cc1OC | 7.78 | -2.89 | 10.28 | 14.43 | 2.19 | -3.12
CC12CCC(C(NC(=S)NN)C1=O)C2(C)C (stereo unspecified) | 2.53 | -10.15 | 7.86 | 9.19 | 1.53 | -9.53
O=C1/C(=C/c2ccc([N+](=O)[O-])cc2)CCc2ccccc21 | 6.03 | -4.9 | 11.7 | 8.24 | 3.4 | -8.15
O=C(CSc1nc2ccc([N+](=O)[O-])cc2s1)c1ccc2ccccc2c1 | -1.33 | 12.85 | 5.26 | 23.99 | 1.85 | 15.23
O=C(NC(=S)Nc1ccccn1)c1ccccc1 | -7.14 | -16.09 | 5.5 | 8.04 | 10.1 | -15.94
COC(=O)Cc1[nH]c(Cl)nc1C(N)=O | -16.49 | -11.06 | -2.69 | 2.53 | 1.21 | 7.24
C=CCN=C(S)Nc1cccc([N+](=O)[O-])c1 | -6.7 | -8.3 | 0.98 | 6.17 | 0.93 | -2.12
CSC(=N)NS(=O)(=O)c1ccc(NC(C)=O)cc1 | 1.24 | -21.01 | 12.78 | 3.27 | 0.03 | -9.44
CCOC(=O)Nc1c2ccccc2nc2ccccc12 | 6.28 | -11.12 | 4.72 | 16.5 | 2.36 | -13.98
Cc1nn(-c2ccccc2)c2c1C(c1ccc([N+](=O)[O-])cc1)C(C#N)=C(N)O2 (stereo unspecified) | 11.47 | 2.7 | 1.25 | 12.44 | -1.55 | -5.09
Nc1ccnn1-c1ccccc1 | 7.55 | -6.56 | 2.95 | 26.2 | 2.01 | -2.01
O=C1CSC(c2cccs2)N1c1nncs1 (stereo unspecified) | 13.4 | -18.82 | 13.34 | 3.03 | -0.07 | -10.32
O=C1OCC/C1=C\c1ccc(O)cc1 | -0.41 | -7.68 | 4.86 | 11.2 | 3.18 | 0.19
COc1ccc2c(=O)cc(-c3cccnc3)oc2c1OC | 4.17 | 8.21 | 2.42 | 26.45 | 9.13 | -11.85
Oc1ccc(/N=N/c2ccccc2)c(O)c1/N=N/c1ccccc1 | -22.17 | 3.79 | -20.22 | -6.85 | 8.07 | 33.55
Cc1ccc(-n2nnnc2-c2cccnc2)cc1 | 21.74 | -2.15 | 12.35 | 4.8 | -0.65 | -9.13
CCC/C(C)=C/c1ccc(CC)cn1 | 1.51 | -4.3 | -16.08 | 8.87 | 3.23 | 27.41
O=C(O)CCC1(c2ccccc2)NC(=O)NC1=O (stereo unspecified) | 11.61 | -12.39 | 7.41 | 2.37 | -1.18 | -9.46
O=C(Cn1ccc(=O)[nH]c1=O)Nc1nccs1 | 4.05 | -8.5 | 10.86 | 12.12 | 0.84 | -10.28
CCOC(=O)C(Cc1ccc(O)cc1)Nc1nc2ccccc2o1 (stereo unspecified) | 27.08 | -2.1 | 6.27 | 19.95 | 10.7 | 8.22
CC(=O)OC1C=CCC2C(=O)c3cccc(O)c3C(O)C12 (stereo unspecified) | -1.42 | -10.27 | 6.95 | 7.69 | 6.66 | -16.38
Cc1ccn2c(C(C)O)nnc2c1 (stereo unspecified) | 16.33 | -15.76 | 12.13 | 2.31 | -1.79 | -15.94
NCCN1CCNCC1 | -1.38 | -9.37 | 9.81 | 11.04 | 1.05 | 4.22
O=C(O)C1CCC(=O)N1C(=O)OCc1ccccc1 (stereo unspecified) | 2.22 | -12.76 | 8.61 | 12.18 | -1.6 | -3.17

Compound | Inhibition [1] [%] | Inhibition [2] [%] | Inhibition [3] [%] | Inhibition [4] [%] | Inhibition [5] [%] | Inhibition [6] [%]
O=C(c1ccc(O)cc1)c1ccc(C(=O)c2ccc(O)cc2)cc1 | 20.54 | 4.24 | 2.65 | 14.45 | 3.86 | -7.33
OCc1nc2nc(Cl)c(Cl)[nH]c-2n1 | -3.73 | 14.74 | -8.33 | 8.57 | 1.75 | -8.15
C/C(=N\O)C1CC(CC(=O)O)C1(C)C (stereo unspecified) | -0.7 | -12.7 | 4.91 | 2.97 | 2.15 | -5.7
CC(=O)OCC1OC(COC(C)=O)(c2ccc(C)cc2)C(OC(C)=O)C1OC(C)=O (stereo unspecified) | -7.68 | -11.43 | 15.38 | 10.58 | -0.8 | -5.49
CCCOc1nc2c(c(=O)n(C)c(=O)n2C)n1C | 17.4 | 10 | 3.82 | -6.25 | 1.36 | -4.51
CCCCCC(=O)C(=O)c1ccc(O)cc1O | 10.4 | 8.8 | -2.2 | 16.02 | 6.66 | -6.56
O=C(O)CCC(=O)OCCN(Cc1ccc(Oc2ccc([N+](=O)[O-])cc2)cc1)C(=O)C(Cl)Cl | -5.95 | 0.5 | -4.03 | 4.09 | 4.52 | -1.27
O=C(O)c1cccc2c1C(=O)c1cccc3snc-2c13 | 11.24 | 8.28 | -4.32 | 2.89 | 21.9 | -0.5
CC(=O)OCCn1c([N+](=O)[O-])cnc1/C=[N+](\[O-])C1CCCCC1 | 22.69 | 11.41 | 8.05 | 25.14 | 4.46 | -10.83
COC(=NC(C)C)NC(C)C | 0.33 | -8.49 | 15.21 | 8 | 1.22 | -13.2
Cc1nc(Nc2ccc(F)cc2)nc(Nc2ccc(F)cc2)c1[N+](=O)[O-] | 16.01 | 5.04 | 5.3 | 11.05 | -2.79 | 0.25
COc1ccc(C(=S)N2CCN(c3ccccc3Cl)CC2)cc1OC | 21.01 | 9.29 | 8.55 | 6.8 | 6.76 | -9.03
c1ccc(-c2ccc3c(c2)NCCN3)cc1 | 0.03 | -10.39 | 5.22 | 8.37 | -1.02 | 1.51
c1ccc2c(c1)Nc1cc3ccccc3cc1S2 | 1.39 | -1.02 | 3.79 | 5.14 | -0.01 | -3.36
Cc1cc(=O)oc2cc(OS(C)(=O)=O)ccc12 | -6.24 | -3.66 | 13.01 | 7.19 | 0.46 | -11.39
CCOC(=O)CC1(C)NC(C(=O)O)C(C)(C)S1 (stereo unspecified) | -14.37 | 0.02 | -11.39 | 5.07 | 3.25 | 0.86
CC1CC(C)(C)NC2(CCCC2)N1 (stereo unspecified) | 12.12 | -5.32 | 5.91 | 11.32 | -0.15 | -4.43
Cc1ccc2c(c1)c1ccc3c(c1n2C)C(=O)C=CC3=O | 2.62 | -23.42 | 6.78 | 6.78 | 22.6 | 22.59
Nc1n[nH]c(Nc2ccccc2)n1 | 19.31 | 2.24 | 12.19 | 2.99 | -0.65 | -7.66
Cn1ncc2c(Nc3ccc(O)cc3)nc(Cl)nc21 | 6.63 | 8.39 | 3.23 | 11.85 | 5.74 | -12.05
Cc1nn(-c2ccccc2)nc1C(=O)Nc1ccc2[nH]ncc2c1 | 18.91 | 2.54 | 5.87 | 6.45 | -0.76 | -15.47
COC(=O)c1c(-c2ccccc2)[nH]c(-c2nccc3ccccc23)c1C(=O)OC | 3.54 | 6.34 | 1.46 | 12.08 | 2.5 | -2.2
OCC1CCCC(n2cnc3c(S)ncnc32)O1 (stereo unspecified) | 9.66 | 5.96 | 6.02 | 14.91 | 14 | -13.51
CC(O)(c1ccccc1)C(c1ccccc1)C1CCCCN1 (stereo unspecified) | 9.45 | 13.67 | -4.2 | 13.38 | 7.26 | -3.74
NC(S)=Nc1cccc(Cl)c1 | 9.52 | -8.51 | 1.81 | 0.23 | 2.81 | -2.86
